Test results as given in the supplement of paper PMC8387472.
± gives the standard deviation of the averaged measurements.

test system: mESC LDLR-Dup GFP reporter (SpCas9 MH-deletion repair); assay: fraction of GFP+ cells relative to DMSO control (fold change); higher = more MH-deletion repair to in-frame LDLR (or more editing); conditions: 2 µM; 7 days post-transfection

Structure (SMILES) | fraction of GFP+ cells
COc1ccc(S(=O)(=O)NCc2ccc(C(=O)NCCc3ccc(Cl)cn3)cc2)cc1 | 0.936 ± 0.16
O=c1[nH]c(C2CCCN2)nc2c1oc1ccc(Cl)cc12 (centres undefined) | 1.11 ± 0.15
CC1(C)CCC2=C(O1)c1ccccc1C(=O)C2=O [Beta-Lapachone] | 0.973 ± 0.027
COc1cccc2oc(-c3ccccc3)cc(=O)c12 [5-methoxyflavone] | 0.869 ± 0.26
CC(C)OC(=O)[C@H](C)N[P@](=O)(OC[C@H]1O[C@@H](n2ccc(=O)[nH]c2=O)[C@](C)(F)[C@@H]1O)Oc1ccccc1 [Sofosbuvir (PSI-7977, GS-7977)] | 1.03 ± 0.4
CN(C)c1nc(N(C)C)nc(N(C)C)n1 [Altretamine] | 1.41 ± 0.41
COc1ccc(CC(=O)Nc2nc3c(s2)CCc2ccccc2-3)cc1OC | 1.51 ± 0.37
Nc1nc(F)nc2c1ncn2[C@@H]1O[C@H](COP(=O)(O)O)[C@@H](O)[C@@H]1O [Fludarabine Phosphate] | 0.855 ± 0.23
Oc1nc(-c2ccc(C(F)(F)F)cc2)nc2c1CSCC2 | 0.752 ± 0.014
O=c1oc2c(O)c(O)cc3c(=O)oc4c(O)c(O)cc1c4c23 [Ellagic acid] | 0.913 ± 0.11
CSc1ccc(C(=O)/C=C/c2cc(C)c(OC(C)(C)C(=O)O)c(C)c2)cc1 [Elafibranor] | 1.63 ± 0.59
COc1cc(N2CCN(C)CC2)ccc1Nc1nccc(-c2cn(C)c3cnccc23)n1 | 0.577 ± 0.5
CC1=C(C(=O)Nc2ccc3[nH]ncc3c2)C(c2ccc(F)cc2)NC(=O)N1 (centres undefined) | 1.53 ± 0.42
NC(=O)c1ncn([C@@H]2O[C@H](CO)[C@@H](O)[C@H]2O)c1O [Mizoribine] | 1.05 ± 0.12
